High-throughput results deposited in PubChem by National Center for Advancing Translational Sciences (NCATS).
Rows were chosen to be rich in hits. Some 2.9% of all compounds tested hit in one or more screens of this group.
SNCA expr inhib: inhibitors of alpha-synuclein (SNCA) gene expression; HEK-293 SNCA-luciferase knock-in, luminescence, 24 h; Potency, µM (doses to about 57.2 µM), for the others: at the top dose activity change, negative = inhibition, usual class: inhibitors; 140,000 compounds, 0.17% hits; AID 1671194;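 also: potency is read from the fitted curve at half-maximal effect; plate controls were DMSO cells for no effect and cell-free wells for full effect; nearly all actives have a fitted effect of over 45% in size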
IP6K1 inhibitor: inhibitors of human IP6K1. IP6K1 kinase, ADP-Glo luminescence, 2 h; active compounds read low. activity change, % (series mostly up to about 58 µM). 140,000 compounds, 0.81% hits. Q92551. AID 1645851; in the data active = activity change below about -25%; also: % is scaled to controls: 0 for no effect and ±100 for the full control effect
Target sequence (Q92551 whole entry, looked up): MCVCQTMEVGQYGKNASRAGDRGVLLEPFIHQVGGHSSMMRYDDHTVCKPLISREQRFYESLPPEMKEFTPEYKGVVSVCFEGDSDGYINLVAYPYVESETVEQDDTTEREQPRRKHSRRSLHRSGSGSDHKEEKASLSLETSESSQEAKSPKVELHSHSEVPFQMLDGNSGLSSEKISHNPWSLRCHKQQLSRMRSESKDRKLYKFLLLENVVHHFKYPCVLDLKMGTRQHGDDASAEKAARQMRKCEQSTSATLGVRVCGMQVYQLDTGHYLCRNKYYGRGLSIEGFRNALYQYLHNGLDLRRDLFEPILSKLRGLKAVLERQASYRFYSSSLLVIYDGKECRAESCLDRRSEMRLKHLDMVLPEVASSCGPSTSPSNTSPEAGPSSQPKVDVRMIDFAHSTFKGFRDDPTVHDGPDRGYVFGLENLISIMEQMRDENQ
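ADP-Glo luminescence measures ADP made by human IP6K1 during a 2 h RT reaction with ATP/IP6 (mix at 1.3 mM/130 uM); top library doses 57.5 and 19.1 uM final.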
SNCA viab count: counter-screen for SNCA expression inhibitors: cell viability; HEK-293-SNCA-luc viability, GF-AFC fluorescence, 24 h; Potency, µM (highest dose often 57.1 µM), inactives show at the top dose activity change, negative = cytotoxicity, hits mostly cytotoxic; 150,000 compounds, 0.12% hits; AID 1671193;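 also: potency is read from the fitted curve at half-maximal effect; 0% = DMSO-treated cells and -100% = medium-only wells without cells; nearly all actives have a fitted effect of over 30% in size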
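HEK-293-SNCA-luc cells (1500/well) plated 24 h, then exposed 24 h to a dilution series; GF-AFC added 30 min at 37C, fluorescence 405/540 nm; normalised to medium-only and DMSO wells, Hill fit.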
KDM5B inh: blocks human KDM5B histone demethylase activity | KDM5B demethylase, FDH-coupled NADH fluorescence (FDH is formaldehyde dehydrogenase) | Potency, µM (series often up to 57.7 µM), hits mostly inhibitors | 220,000 compounds, 2.6% hits; also: potency is read from the fitted curve at half-maximal effect; 0% is about no effect; nearly all actives have a fitted effect of over 70% in size
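Inhibition is measured as reduced NADH fluorescence generation from FDH coupling to formaldehyde release. Truncated KDM5BΔAP at 200 nM final acts on H3K4me3 peptide (12.5 µM in substrate mix) in pH 7.5 HEPES buffer with Tween-20, 30 min, room temperature.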
The depositor's hits bear a star; i = inactive; ? = inconclusive; . = no result shown; [ ] = dose if it differs, or a comment. Unless noted, calls follow the shape of the dose curve; as a rule, active = well fitted curve in the direction sought with a large enough effect; inconclusive = small, poorly fitted or top-dose-only effect, or another doubt; inactive = no such curve, though single readings can be large; an effect the other way counts as inactive or inconclusive.

SMILES	SNCA expr inhib	IP6K1 inhibitor	SNCA viab count	KDM5B inh
COc1ccc(CN(C(=O)c2ccco2)c2ccc(CC(=O)NCc3ccccc3)cc2)cc1	-21%	5	-1%	i
O=C(Nc1cccc2ncccc12)c1cccc(S(=O)(=O)NCC(F)(F)F)c1	.	.	.	i
CC(C)C[C@@H]1N[C@H](C(=O)O)Cc2cn(Cc3nccn3C)c3cccc1c23	-26%	0	8%	32µM*
O=C(Nc1ccc(Cl)cc1)c1nc2c(o1)CCN(Cc1ccccc1)CC2	0%[87.6 µM]	6	-16%[87.6 µM]	32µM*
COCCNC(=O)c1cnc2c(c1)N(Cc1ccccc1C(F)(F)F)CCC2	-6%[87.6 µM]	0	2%[87.6 µM]	35µM*
COc1ccccc1-c1ccc2c(n1)CN(Cc1ccccc1C)C(=O)CO2	-4%[87.6 µM]	5	-4%[87.6 µM]	?
Cc1ccc(C)c(NC(=O)CC(C)(C)CC(=O)O)c1	.	.	.	i
Cn1c(Sc2ncnc3scc(-c4ccccc4)c23)nnc1C(F)(F)F	.	.	.	i
CN(C)CCNc1oc(COc2ccccc2)nc1C#N	.	.	.	i
C[C@@H]1CN(C(=O)c2ccc3c(c2)NC(C)(CCCCc2ccccc2)CO3)C[C@H](C)O1 (stereo partly drawn)	-25%[87.6 µM]	-11	11%[87.6 µM]	35µM*
CC(Oc1ccc(Cl)cc1Cl)C(=O)Nc1ccc(N2CCN(C)CC2)nc1 (stereo not drawn)	.	.	.	i
O=C(c1ccccc1)N1CCC(N2CCCC2=O)CC1	-2%[87.6 µM]	-20	7%[87.6 µM]	i
COCCCNc1cc(Cl)nc2ccnn12	40%[87.6 µM]	13	-1%[87.6 µM]	i
Clc1ccccc1CN1CCN(c2ncnc3nc[nH]c23)CC1	.	.	.	i
CN(C)C1CCN(c2nccc(C3(c4ccccc4Cl)CCNCC3)n2)C1 (stereo not drawn)	47%	3	-27%	28µM*
COc1cccc2sc(NC(=O)CSc3nncn3-c3ccc(C)cc3)nc12	.	.	.	i
CC(=O)NCCNc1cc(C)c2ccc(Cl)cc2n1	3%	56	-4%	25µM*
N#Cc1ccc(CN2CCCC3(C2)NC(=O)c2ccccc2O3)cc1 (stereo not drawn)	1%[87.6 µM]	26	-7%[87.6 µM]	i
O=C1CCN(Cc2ccncc2)CCCC(C(=O)NCCCN2CCCc3ccccc32)CCN1 (stereo not drawn)	25%	-3	3%	14µM*
COc1ccc(CN2CCNc3cnc(Nc4ccccc4)cc3C2)cc1O	-24%[87.6 µM]	-21	-15%[87.6 µM]	40µM*
O=C(CNC(=O)c1ccccc1)NCc1nnc2ccc(-c3ccccc3)nn12	-13%	4	-4%	32µM*
O=C(CCc1ccccc1)NCc1nnc2c(-c3nc(C4CC4)no3)cccn12	2%	4	-3%	28µM*
CC1CCN(CCNC(=O)c2cc3cn(C(C)C)cc3s2)CC1	-6%	3	8%	14µM*
Cn1nccc1C(=O)N1CCCC(c2nn[nH]n2)C1 (stereo not drawn)	4%	-8	-4%	?
Cc1ccccc1-c1nc2cnccn2c1NCCC(=O)NC1CCCCC1	14%	9	29%	28µM*
SMILES	SNCA expr inhib	IP6K1 inhibitor	SNCA viab count	KDM5B inh
Cc1ccc(/C=C/c2ccc3cc(C)ccc3n2)cc1	.	.	.	i
Cc1noc(C)c1COc1ccc(C(=O)N[C@@H]2CN(C(=O)Nc3cccc(C(F)(F)F)c3)CCC[C@H]2O)cc1	6%	-6	-28%	i
O=C(CCc1ccc(-c2ccc(Cl)cc2)[nH]1)N[C@@H]1C[C@@H]2OCC[C@@H]21	14%	1	-7%	32µM*
COc1ccc(C(=O)NCCn2ccn3nc(-c4cccc(OC)c4)cc3c2=O)cc1	1%	-9	-22%	22µM*
CN(C)C[C@@H]1CN(c2ccccn2)C[C@H]1NC(=O)c1cccn1C	16%	-4	5%	22µM*
Cn1cc(CN[C@H]2[C@H](O)[C@H](O)C[C@@H]2c2ccc(N3CCOCC3)nc2)cn1	3%[87.6 µM]	-1	-13%[87.6 µM]	40µM*
CN1CCN(Cc2ccc(CC3CCN(C(=O)c4ccc5cc[nH]c5c4)CC3)cc2)CC1	-1%	11	1%	.
O=C(Cc1ccc(Cl)cc1)NCc1nnc2c(-c3nc(C4CC4)no3)cccn12	-34%	-3	-22%	28µM*
COc1ccc(-c2[nH]nc3ncc(-c4cccnc4)nc23)cc1F	2.8µM*	-2	?	i
